The panel holds about 79,000 compounds, 15% with a hit somewhere; the sample as a whole holds those more often. Unmarked numbers belong to inactive results. Active and inactive are the calls of the source. No stated cut-off is given here; in the data, active means growth inhibition above about 70%; inactive means the rest.
Legend:
[1] = NCI Yeast Anticancer Drug Screen. Data for the rad50 strain (AID 155);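 further: 0% = growth of vehicle-only cultures of the same strain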; conditions: S. cerevisiae rad50 strain growth inhibition; at 50.0 µM; active compounds read high
Method in brief: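 A DNA repair-deficient yeast mutant serves as the test organism; compound-induced growth inhibition is calculated against vehicle-treated cells.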

[2] = NCI Yeast Anticancer Drug Screen. Data for the mec2-1 strain (AID 157); conditions: S. cerevisiae mec2-1 strain, at 50.0 µM, active compounds read high
Method in brief: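 Strain: mec2-1 (DNA repair/cell cycle alteration). Compound exposure, then growth measured; inhibition expressed relative to vehicle.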

[3] = NCI Yeast Anticancer Drug Screen. Data for the sgs1 mgt1 strain (AID 161);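 further: 0% = growth of cultures given vehicle only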; conditions: S. cerevisiae sgs1 mgt1 strain, at 50.0 µM, active compounds read high
Method in brief: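 Mutant yeast exposed to compound; growth scored against vehicle-only wells.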

[4] = NCI Yeast Anticancer Drug Screen. Data for the cln2 rad14 strain (AID 165);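 further: 0% = growth equal to vehicle treated cultures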; conditions: S. cerevisiae cln2 rad14 strain, at 50.0 µM, active compounds read high
Method in brief: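 Compounds are applied to the cln2 rad14 yeast strain, and growth is then compared with that of vehicle-treated cultures to give inhibition.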

[5] = NCI Yeast Anticancer Drug Screen. Data for the mlh1 rad18 strain (AID 175); conditions: S. cerevisiae mlh1 rad18 strain growth inhibition; at 50.0 µM; active compounds read high
Method in brief: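 Read-out is yeast growth inhibition, calculated against vehicle-only controls. The compound was applied to a strain engineered with DNA damage repair alterations.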

[6] = NCI Yeast Anticancer Drug Screen. Data for the bub3 strain (AID 167); conditions: S. cerevisiae bub3 mutant strain, at 50.0 µM, active compounds read high
Method in brief: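 Inhibition values come from growth of compound-treated mutant yeast normalised to vehicle-treated controls.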

| Compound | growth inhibition [1] | growth inhibition [2] | growth inhibition [3] | growth inhibition [4] | growth inhibition [5] | growth inhibition [6] |
| --- | --- | --- | --- | --- | --- | --- |
| O=S1(=O)CS/C(=N/C(=S)N(Cc2ccccc2)Cc2ccccc2)N1c1ccccc1 | 43% | 14% | 35.1% | 24.8% | 29.6% | – |
| CC(NC(C)c1ccccc1)c1ccccc1 (stereo unspecified) | 6.05% | 0.05% | -5.6% | -7.3% | -1.35% | – |
| CCC(CC)OCc1ccccc1 | 12.1% | 9.4% | 6.6% | 5.5% | 1.1% | – |
| Cn1c2ccccc2c2nn3cnnc3nc21 | 18.1% | 41.3% | -3.3% | 25.5% | -1.95% | – |
| CC1CCC(C(C)(C)c2ccccc2)C(=O)C1 (stereo unspecified) | 12.1% | -17.6% | -9.4% | 19.4% | 15.4% | – |
| CC(C)CCCC(C)CCCl (stereo unspecified) | 3.85% | -1.1% | -5.85% | 1.95% | -0.2% | – |
| COc1ccc2c(c1)CCC1=C2CCC2=CC(=O)CC[C@@]21C | 5.4% | 16.6% | 4.4% | 2.5% | -12.1% | – |
| CCO[Si](C)(CCC#N)OCC | 6.05% | -64% | -12.7% | 30.9% | 4.75% | – |
| CCCCCC(/C=N/Nc1ccccn1)=C\c1ccccc1 | -0.25% | -2.1% | 3.9% | -18.2% | -17.4% | -17.4% |
| C(=C\c1ccc2ccccc2c1)/c1ccc2ccccc2c1 | 6.75% | 25.6% | 16.6% | 63.5% | 31.4% | – |
| Cc1ccc(NC(=O)CSc2nnc(Cc3ccccc3)o2)c(C)c1 | -26.8% | -63.2% | -57.8% | -22.8% | -54.9% | – |
| COc1cc(-c2c(C#N)c(OC)[nH]c(=O)c2C#N)cc(OC)c1OC | 3.85% | 13.3% | 7.55% | 13.4% | -0.45% | – |
| CCOC(=O)C(=O)C1CC(c2ccccc2)=NNC1=O (stereo unspecified) | 23% | 26.5% | 12.9% | 23.1% | 26.2% | – |
| O=C(O)CS(=O)(=O)Cc1ccc(Cl)cc1Cl | 15.6% | 20.4% | 24% | 12.8% | 18.6% | – |
| O=S(=O)(c1ccccc1)c1ccccc1Br | 8% | 14.8% | -3.3% | -18.4% | 35% | – |
| Nc1nc(-c2ccccc2)nc(N)c1C=O | -21.8% | -21.9% | -43.2% | -4.95% | -20.6% | – |
| N#CC(C#N)=NO (tested in a mixture with another compound) | 11.8% | 6.6% | -7.7% | -0.75% | 5.75% | – |
| CCC(=O)NCCCCC1CCCC[N+]1(C)C (stereo unspecified) | -0.65% | -11.9% | 7.45% | -14.4% | -15.8% | – |
| c1ccc(N2N=NC3C4CC(C5COCC54)C32)cc1 (stereo unspecified) | 4.6% | -7.1% | -24.9% | -8.55% | -9.25% | – |
| CCCCCCCCOC(=O)Nc1cccc2ccccc12 | -12.8% | -11.2% | -2.6% | -39.7% | -9.2% | – |
| CCCC(=O)OCC(C)(C)COC(=O)CCC | -5.65% | -13.2% | 10.9% | 3.5% | 6.6% | – |
| COC(=O)/C=C/CCOS(C)(=O)=O | 9.6% | -35% | 0.55% | -39% | 16.5% | – |
| CCOC(=O)/C(Cc1ccccc1[N+](=O)[O-])=N/O | 6.7% | 2.85% | 8.65% | -13.4% | 26.6% | – |
| Cc1cc(O)c2c(c1)C[C@@H](O)C1=C2C(=O)c2c(O)ccc(OC3CC(O)C(OC4CC(OC5CCC(OC6CC(O)C(OC7CC(OC8CCC(O)C(C)O8)C(O)C(C)O7)C(C)O6)C(C)O5)C(O)C(C)O4)C(C)O3)c2C1=O (stereo partly specified) | 88.5% (active) | 90.6% (active) | 90.1% (active) | 84.8% (active) | 88.5% (active) | – |

| Compound | growth inhibition [1] | growth inhibition [2] | growth inhibition [3] | growth inhibition [4] | growth inhibition [5] | growth inhibition [6] |
| --- | --- | --- | --- | --- | --- | --- |
| Cc1nn(C)c(=O)c2nn(-c3ccccc3)c(C)c12 | 19.6% | 3.4% | 14.8% | 14.3% | 1.25% | – |
| CC1CC[P+](C)(c2ccccc2)c2ccccc21 (stereo unspecified) | 26% | 15.7% | 1.6% | -4.6% | 20.6% | – |
| O=c1cc(O)cc2n1CCC2 | 5.15% | 4.6% | -11.4% | 16.4% | 0.35% | – |
| C=CC1CC1(Cl)Cl (stereo unspecified) | -10.9% | 12.8% | -4.75% | -50.2% | 11.7% | – |
| Nc1c([N+](=O)[O-])cc(F)cc1C(F)(F)F | -5.5% | -17.6% | 3.6% | -14.9% | 6.7% | – |
| N#Cc1ccc(NC(=NCC(=O)O)Nc2ccc3ccccc3c2)cc1 | -16.2% | -30.6% | -14.6% | 25.8% | 8.25% | – |
| O=C(O)CCc1ccc2c(c1)OCO2 | -2.1% | -24.1% | -5.85% | -5.4% | -11.4% | – |
| CC(C)(C#N)CCCCC(N)=O | -1.4% | -13.4% | -12.2% | -6.1% | -10.7% | – |
| COC1=C(NCCc2ccccc2)C(=O)C(OC)=C(NCCc2ccccc2)C1=O | -43.2% | -4.7% | 18.9% | -22.3% | -11.6% | – |
| CCOC(=O)NC(=O)c1cn(CC(=O)NCC(=O)NCC(=O)N2CCN(CCn3c(C)nc(C(N)=O)c3N)CC2)c(=O)[nH]c1=O | 12.8% | 8.9% | 5.25% | -18.8% | -4.85% | – |
| Cc1cc(C)c(/C(O)=C/C(=S)N2CCOCC2)c(C)c1 | 33.5% | 14.1% | 43.1% | -33% | 32.6% | – |
| C/C(O)=C(\C=N\C(=S)N=Nc1c(O)[nH]c2ccccc12)C(=O)Nc1ccccc1C | 51.5% | 36.6% | 43.4% | 32.5% | 62% | – |
| C#CCN(C(=O)C(F)(F)F)C(/C=C\C(=O)OC)(C(=O)OCC)C(=O)OCC | -10.3% | -24.9% | -0.45% | -4.5% | -2.55% | – |
| O=C(O)c1ccccc1-c1ccccc1C(=O)O | -3.95% | -9.6% | -10.9% | -41.2% | 9% | – |
| CC(=O)OC(C)C1(C)CCC2CCCC(C)(C)C2C1 (stereo unspecified) | -6.4% | -5.15% | -11.9% | 0.7% | -13.7% | – |
| CNC(=O)Nc1ccc(C(=O)O)cc1 | 9.2% | 4.35% | 5.35% | -38.1% | 5.2% | – |
| COc1ccccc1NC(=O)NCCN1CCCC1 | -2.15% | 8.1% | 31.1% | – | 5.3% | 9.45% |
| O=C1C2CCC(C2)C12CC1(c3ccccc3)C(=O)c3ccccc3N1O2 (stereo unspecified) | -9% | -31.6% | -25.1% | – | -27.4% | 0.25% |
| CN(c1ccccc1Cl)S(=O)(=O)c1ccc([N+](=O)[O-])cc1 | -14.2% | -45.9% | 12.2% | – | -2.25% | 26.4% |
| CC(C)(C)CC(C)(C)N(CSc1ccc2ccccc2c1)CSc1ccc2ccccc2c1 | 20.9% | 4.55% | 21.1% | – | 17.6% | -0.45% |
| CSc1nc2cc(C)c(C)cc2[nH]1 | -5.1% | -3.1% | 27.8% | – | -6.85% | 15.1% |
| CCOC(OC(C)=O)[C@@H]1C=C[C@H](C)N(c2ccc([N+](=O)[O-])cc2)O1 (stereo partly specified) | 25.4% | 13.9% | 39.5% | – | 32.8% | 42.6% |
| CCN(Cc1ccccc1)C(=O)Nc1c(Cl)cccc1Cl | -13.5% | -30.1% | 1.35% | – | -4.05% | -9.85% |

— PubChem BioAssay (NCI)
